Compound activity from PubChem.
TDP-43 yeast inh: TDP-43 toxicity inhibition in yeast | TDP-43 expressing yeast growth rescue, BacTiter-Glo, 24 h | Potency, µM (highest dose often 46.1 µM), for inactives: top-dose growth rescue (activation), most hits filed as activators | actives 1.8% (n = 410,000) | AID 652104; note: % of control where 0% means no effect; nearly all actives have a fitted effect of over 50% in size
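Luminescence from BacTiter-Glo reports growth of TDP-43-expressing yeast after 24 hr at 30 deg C with compound. Cells were raffinose-pregrown to mid-log, then seeded in galactose medium at OD600=0.02.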
Mito fusion act: inhibitors of mitochondrial division or activators of mitochondrial fusion; AID 485298; S. cerevisiae fusion-defective mutant growth rescue, CellTiterGlo 48 h; Potency, µM (series often up to 46.1 µM), without a hit: at the top dose growth rescue (activation), most hits filed as activators; actives 0.23% (n = 320,000); note: % of control where 0% means no effect; nearly all actives have a fitted effect of over 45% in size
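S. cerevisiae fusion-defective temperature-sensitive mutants (e.g. fzo1-1, mgm1-5) grown 48 h at 37C in YPEG (ethanol/glycerol non-fermentable) medium with 23 nl compound per well; growth rescue read as CellTiterGlo luminescence.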
FUS suppressor: FUS proteinopathy suppression in yeast. S. cerevisiae FUS-expressing, growth rescue, OD600, 24 h. Potency, µM (highest dose often 76.6 µM), actives largely listed as activators. actives 0.24% (n = 390,000). AID 1347120;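 note: plate controls were DMSO vehicle for no effect and reference control for full effect; nearly all actives have a fitted effect of over 55% in size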
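Quantitative HTS measuring growth restoration of FUS-toxic yeast. Galactose-induced cells (OD 0.005) were exposed 24hr at 30C to compounds at several concentrations, then absorbance at 600 nm was recorded.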
Abeta yeast res: compounds reversing amyloid beta toxicity in yeast; yeast expressing A-beta42, growth rescue, OD600, 48 h; response scale: 0% DMSO, 100% iron-clioquinol control; Potency, µM (top dose mostly 46.1 µM), actives largely listed as activators; actives 0.063% (n = 410,000); AID 1347071; note: nearly all actives have a fitted effect of over 55% in size
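Growth rescue measured by 600 nm absorbance after 48 h yeast culture at 30 C with compound. Values normalized between DMSO and an equimolar ferric chloride plus clioquinol control.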
aSyn yeast inh: rescues yeast growth from alpha-synuclein toxicity; Yeast expressing alpha-synuclein, growth rescue, BacTiter-Glo, 24 h; Potency, µM (series often up to 46.1 µM), for inactives: at the top dose growth rescue (activation), most hits filed as activators; actives 0.14% (n = 370,000); note: % of control where 0% means no effect; nearly all actives have a fitted effect of over 65% in size
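Rescue of yeast growth: cells expressing toxic alpha-synuclein, induced in galactose at OD600 0.02, incubated with compound 24 h at 30 C. ATP luminescence quantified growth; inhibitors of toxicity appear as activators.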
ERG Ets-DNA blk: ERG Ets/DNA interaction inhibition | P11308 | fluorescence polarization, His-ERG Ets domain / labelled DNA | Potency, µM (highest dose often 76.9 µM), for the others: at the highest dose FP activity, negative = inhibition, most hits filed as inhibitors | actives 0.028% (n = 370,000); active = well fitted inhibition curve with a large enough effect in the polarisation, with a control signal flat; inconclusive = small, poorly fitted or top-dose-only effect, or effect the other way, or a change in a side signal; inactive = no such curve, though single readings can be large or run the other way; the % refers to the polarisation;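 note: polarization taken with two DNA probes labelled with fluorescein and Texas red; % of control where 0% means no effect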
Target sequence (P11308 whole entry, looked up, the tested form may be a part): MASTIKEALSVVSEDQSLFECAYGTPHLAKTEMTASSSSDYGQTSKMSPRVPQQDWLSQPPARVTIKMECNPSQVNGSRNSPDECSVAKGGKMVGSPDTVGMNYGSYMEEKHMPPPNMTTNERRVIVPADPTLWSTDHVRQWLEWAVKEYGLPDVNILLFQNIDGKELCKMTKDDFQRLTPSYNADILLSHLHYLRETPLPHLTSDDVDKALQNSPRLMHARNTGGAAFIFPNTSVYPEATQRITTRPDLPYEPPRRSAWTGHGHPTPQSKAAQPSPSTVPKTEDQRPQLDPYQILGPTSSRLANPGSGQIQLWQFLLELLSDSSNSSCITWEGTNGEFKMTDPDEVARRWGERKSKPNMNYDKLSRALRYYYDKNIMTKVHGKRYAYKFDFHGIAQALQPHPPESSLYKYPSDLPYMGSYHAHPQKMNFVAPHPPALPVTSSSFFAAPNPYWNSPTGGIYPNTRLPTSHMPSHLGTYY
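His-tagged ERG Ets domain (1 uM in the protein solution; 300mM KCl, 50mM Tris-HCl, 1mM EDTA, 1mM DTT, pH 7.5) received compound, then a probe mix of 5 nM fluorescein-DNA and 100nM Texas-615-DNA. Fluorescence polarization was read for both dyes.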
Starred values were filed as active, the others as inactive; [ ] = dose if it differs, or a comment. A selection: hits, their analogues and other compounds. The true share with any hit is near 2.2%. Unless noted, calls come from the whole dose curve; as a rule, active = well fitted curve in the direction sought with a large enough effect; inconclusive = small, poorly fitted or top-dose-only effect, or another doubt; inactive = no such curve, though single readings can be large; an effect the other way counts as inactive or inconclusive. Potency is the fitted concentration of half-maximal effect.

What do the screens show for `COc1cccc(NC(=O)c2nc(S(C)(=O)=O)ncc2Cl)c1`?
TDP-43 yeast inh: inconclusive; Mito fusion act: -34%; FUS suppressor: inactive; Abeta yeast res: inactive; aSyn yeast inh: 0%; ERG Ets-DNA blk: 6%

What do the screens show for `CCOc1ccccc1NC(=O)c1c(NCc2cccs2)sc2c1CCCCC2`?
TDP-43 yeast inh: 15%; FUS suppressor: inconclusive; Abeta yeast res: inconclusive; ERG Ets-DNA blk: -4%

What do the screens show for `Cc1ccc2sc(NNC(=O)C3COc4ccccc4O3)nc2c1C` (centres undefined)?
TDP-43 yeast inh: 7.1µM*; Mito fusion act: 15%; FUS suppressor: inactive; Abeta yeast res: inactive; aSyn yeast inh: -4%; ERG Ets-DNA blk: 10%

What do the screens show for `Fc1ccc2cnc(-c3ccccc3)c(-c3cccc(C(F)(F)F)c3)c2c1`?
TDP-43 yeast inh: 14%; Mito fusion act: 18%; FUS suppressor: inactive; Abeta yeast res: inactive; aSyn yeast inh: -2%; ERG Ets-DNA blk: 24%

What do the screens show for `Cc1nn(C(=O)c2ccccc2)c(C)c1Sc1ccc(Cl)cc1`?
TDP-43 yeast inh: 35µM*; FUS suppressor: inconclusive; Abeta yeast res: inactive; ERG Ets-DNA blk: 1%

Results for COc1ccccc1/C=C1/C(=O)ON=C1C ?
TDP-43 yeast inh: 14µM*; Mito fusion act: -4%; FUS suppressor: inactive; Abeta yeast res: inactive; aSyn yeast inh: -9%; ERG Ets-DNA blk: -2%

How did CC(C)(C)c1cc(Cl)c(O)c(NC(=S)NC(=O)c2cccnc2)c1 do in these assays?
TDP-43 yeast inh: 8.9µM*; Mito fusion act: 7%; FUS suppressor: inactive; Abeta yeast res: inconclusive; aSyn yeast inh: 11%; ERG Ets-DNA blk: 14%

What do the screens show for `COc1ccc2c(c1)C1=NN(/C(C)=C/C(C)=O)C(c3ccc(F)cc3)C1CC2` (centres undefined)?
TDP-43 yeast inh: 22µM*; Mito fusion act: 9%; Abeta yeast res: inactive; aSyn yeast inh: 7%; ERG Ets-DNA blk: 1%

Results for Cc1cc(C)c2c(c1)/C(=C/C(=O)c1ccc(Br)s1)C(=O)N2 ?
TDP-43 yeast inh: 18µM*; Mito fusion act: 0%; FUS suppressor: inconclusive; Abeta yeast res: inactive; aSyn yeast inh: -7%; ERG Ets-DNA blk: 4%

What do the screens show for `Clc1ccc(CNc2ncnc3nc[nH]c23)cc1`?
aSyn yeast inh: 1%

How did COCCNC(=O)COC(=O)c1cccnc1SC do in these assays?
TDP-43 yeast inh: 12%; Mito fusion act: -4%; FUS suppressor: inactive; Abeta yeast res: inactive; aSyn yeast inh: 3%; ERG Ets-DNA blk: 8%

Results for Cc1cc(N/N=C/c2cccc(Cl)c2)nc(-n2nc(C)cc2C)n1 ?
TDP-43 yeast inh: 14µM*; Mito fusion act: 6%; FUS suppressor: inactive; Abeta yeast res: inactive; aSyn yeast inh: 12%; ERG Ets-DNA blk: -11%

What do the screens show for `O=C1NC[C@@H](c2ccccc2)OC(=O)[C@@H](Cc2ccc(F)cc2)CC/C=C/C[C@H]1CC(=O)N(CCO)Cc1ccccc1`?
TDP-43 yeast inh: -6%; FUS suppressor: 25µM*; Abeta yeast res: inactive; aSyn yeast inh: 13%; ERG Ets-DNA blk: -2%

How did O=C(NC(=S)NC1CCCCCC1)c1cncc(Br)c1 do in these assays?
TDP-43 yeast inh: 16µM*; Mito fusion act: 7%; Abeta yeast res: inconclusive; aSyn yeast inh: -14%; ERG Ets-DNA blk: 3%

What do the screens show for `Nc1cc(C(=O)O)c(N)c2c1C(=O)c1ccccc1C2=O`?
TDP-43 yeast inh: -34%; Mito fusion act: -12%; FUS suppressor: inactive; Abeta yeast res: inactive; aSyn yeast inh: -29%; ERG Ets-DNA blk: -1%

How did Cc1ccccc1CSCCNC(=O)COc1ccc(Cl)cc1 do in these assays?
TDP-43 yeast inh: 11µM*; Mito fusion act: 7%; FUS suppressor: inactive; Abeta yeast res: inactive; aSyn yeast inh: 27%; ERG Ets-DNA blk: -3%

How did Oc1ccc(NCc2ccc(OCc3ccccc3)cc2)cc1 do in these assays?
TDP-43 yeast inh: 16µM*; Mito fusion act: -11%; FUS suppressor: inconclusive; Abeta yeast res: inactive; aSyn yeast inh: -26%; ERG Ets-DNA blk: inconclusive

What do the screens show for `CCN1C[C@@H]2[C@@H]3C(=O)N(Cc4ccccc4)C(=O)[C@@H]3[C@](Cc3ccccc3)(C1=O)N2C(=O)c1ccc(Cl)c(Cl)c1`?
TDP-43 yeast inh: 5%; FUS suppressor: inactive; Abeta yeast res: inactive; aSyn yeast inh: 2%; ERG Ets-DNA blk: 16%

How did CCOC(=O)N1CCN(C(=O)C[C@@H]2C[C@@]3(C(=O)OCC)CCCC=C3N(Cc3ccc(Cl)cc3Cl)C2=O)CC1 do in these assays?
TDP-43 yeast inh: inconclusive; FUS suppressor: inconclusive; Abeta yeast res: inactive; aSyn yeast inh: 4%

What do the screens show for `Cc1ccccc1C(=O)Nc1nnc(-c2ccc(F)cc2)o1`?
TDP-43 yeast inh: inconclusive; Mito fusion act: 10%; FUS suppressor: inactive; Abeta yeast res: 22µM*; aSyn yeast inh: 18µM*; ERG Ets-DNA blk: -8%

What do the screens show for `O=C(NCCc1ccc(F)cc1)NC12CC3CC(CC(C3)C1)C2`?
TDP-43 yeast inh: 4%; Mito fusion act: 15%; FUS suppressor: inactive; Abeta yeast res: inactive; aSyn yeast inh: -13%; ERG Ets-DNA blk: 5%

What do the screens show for `Cc1ccc(-c2csc(NC(=O)c3ccco3)n2)cc1C`?
TDP-43 yeast inh: -13%[1.82 µM]; Mito fusion act: -12%; FUS suppressor: inactive; Abeta yeast res: inactive; aSyn yeast inh: -32%; ERG Ets-DNA blk: 10%

How did CCCCCCCC[n+]1cccc(C(=O)N(CC)CC)c1 do in these assays?
TDP-43 yeast inh: -17%; Mito fusion act: -17%; FUS suppressor: inactive; Abeta yeast res: inactive; aSyn yeast inh: -4%; ERG Ets-DNA blk: 13%

What do the screens show for `CC1=CC2=NC(=O)/C(=C\c3cccn3CCOc3ccccc3)C(=N)N2O1`?
TDP-43 yeast inh: inconclusive; Mito fusion act: inconclusive; FUS suppressor: inactive; Abeta yeast res: inactive; aSyn yeast inh: 17%; ERG Ets-DNA blk: 1%

Results for Cc1cc(N2CCN(C(=O)c3cccs3)CC2)c(F)cc1[N+](=O)[O-] ?
TDP-43 yeast inh: 13µM*; Mito fusion act: 21%; FUS suppressor: inactive; Abeta yeast res: inactive; aSyn yeast inh: 7%; ERG Ets-DNA blk: 3%

How did COc1ccc(C(=O)N=c2nc(-c3ccccc3)n(-c3ccccc3)s2)cc1 do in these assays?
aSyn yeast inh: 20%

How did O=C(Cn1ncc2c1-c1ccccc1OC2)N1CCN(c2ccccn2)CC1 do in these assays?
TDP-43 yeast inh: 14%; Mito fusion act: -4%; FUS suppressor: inactive; Abeta yeast res: inactive; aSyn yeast inh: 7%; ERG Ets-DNA blk: -6%

What do the screens show for `COc1ccc(NC(=O)CCSc2ccc3ccccc3n2)cc1`?
TDP-43 yeast inh: 30%; Mito fusion act: -14%; Abeta yeast res: inactive; aSyn yeast inh: -3%; ERG Ets-DNA blk: 3%
